The campaign covered roughly 360,000 compounds. About 3,100 (0.86%) were called active.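 How the source made its calls: active means at least 50% inhibition at 5 µM, scaled per plate between neutral and stimulator controls; inactive means the rest.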 The full list was thinned out, with actives kept by preference.
Assay: inhibitors of PAF-induced NF-kB signaling, primary screen, cell-based, GFP fluorescence, uHTS (AID 588850);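 further: PAF is a Pseudomonas aeruginosa culture filtrate used as stimulus; plate controls were PAF-stimulated DMSO wells for no effect and unstimulated DMSO wells for full effect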
Settings: KKLEB NF-kB-GFP reporter, GFP fluorescence overnight, at 5 µM, hits give high values

SMILES	inhibition
O=C(NCCCN1CCN(c2ccc(F)cc2)CC1)Nc1ccc([N+](=O)[O-])cc1	-19.1% (inactive)
CC(C)c1nc(SCC(=O)NC(=O)NC(C)(C)C)n[nH]1	-0.6% (inactive)
COCCN(C(=O)CCC(=O)Nc1nccs1)C(C(=O)NCCC(C)C)c1ccc(F)cc1 (stereo unspecified)	-16.8% (inactive)
c1ccc(-n2cccc2)c(N2CCCCC2)c1	5.6% (inactive)
Cc1ccc(Cn2c(C)c3cnn(CC(=O)NCCN4CCOCC4)c(=O)c3c2C)cc1	-0.6% (inactive)
COc1ccc(C(C(=O)NCc2ccccc2)N(Cc2cccs2)C(=O)c2cnccn2)cc1 (stereo unspecified)	-3.9% (inactive)
O=C(O)c1cc(S(=O)(=O)N(Cc2ccccc2)c2cccc(C(F)(F)F)c2)ccc1Cl	-4.7% (inactive)
CCOP(=O)(OCC)C(Cc1ccccc1)N=C(c1ccccc1)c1ccccc1 (stereo unspecified)	2.4% (inactive)
CCCc1nc(N)nc2c1C(=O)CC(C)(C)C2	16.2% (inactive)
Cc1oc2c(c1C(=O)N1CCOCC1)C(=O)c1ccccc1C2=O	72.2% (active)
Brc1ccc2ncnc(NCc3cccnc3)c2c1	57% (active)
N#Cc1c(N)nc2c3c(sc(=N)c2c1N)NC(=O)CC3c1ccccc1Cl (stereo unspecified)	-8.3% (inactive)
O=C(COc1ccc([N+](=O)[O-])cc1)Nc1cccc(C(=O)Nc2ccccc2C(=O)O)c1	-36% (inactive)
COc1cccc(NC(=S)N(Cc2ccc(C)cc2)Cc2ccccn2)c1	-2.3% (inactive)
CCOC(=O)C1=CC[C@@H](c2ccccc2)N(S(=O)(=O)c2ccc(C)cc2)[C@H]1c1ccc(CC)cc1	11.8% (inactive)
Cn1c(SCC(=O)NC2CCCCC2)nnc1-c1ccc(N)cc1	3.7% (inactive)
CC[C@]1(O)CC2CN(CCc3c([nH]c4ccccc34)[C@@](C(=O)OC)(c3cc4c(cc3OC)N(C=O)[C@H]3[C@@](O)(C(=O)OC)[C@H](OC(C)=O)[C@]5(CC)C=CCN6CC[C@]43[C@@H]65)C2)C1 (stereo partly specified)	53.6% (active)
COCCCN(C(=S)Nc1c(C)cc(C)cc1C)C(C)c1ccncc1 (stereo unspecified)	-10.4% (inactive)
N#CC1(Nc2ccc(-c3ccc(Cl)cc3)cc2)CCCC1	-34.4% (inactive)
COc1ccc(S(=O)(=O)/N=C2\C=C(NS(=O)(=O)c3ccccc3)C(=O)c3ccccc32)cc1	45% (inactive)
CC(=O)c1cccc(-c2cnc3c(NC=O)cc(-c4cccc(C(=O)N(C)C)c4)cn23)c1	0.7% (inactive)
CCOC(=O)c1nnn2c3ccccc3c(=O)n(C)c12	-25.2% (inactive)
C#CCN(C[C@@H]1[C@@H](OC(=O)NC2CC2)[C@@H](OC(=O)NC2CC2)Cn2c(=O)ccc(=O)n21)S(=O)(=O)c1ccc(C)cc1	53.2% (active)

SMILES	inhibition
COc1cccc(C(NC(C)=O)c2nc(-c3ccccc3OC)cs2)c1 (stereo unspecified)	-4% (inactive)
Cc1cccc(-n2nc3c(c2NC(=O)c2cc4ccccc4o2)CS(=O)(=O)C3)c1	4.3% (inactive)
Cc1ccc(Cc2c(-c3ccccc3)nc3ccc(Cl)cn23)cc1	20.8% (inactive)
CCN(C(=O)c1ccc(Br)cc1)c1ccccc1	21.8% (inactive)
Nc1c(-c2ccc(F)cc2)cnn1C1CCS(=O)(=O)C1 (stereo unspecified)	-5.8% (inactive)
Cc1ccccc1C(CC(=O)c1cccs1)C(C#N)C#N (stereo unspecified)	83.8% (active)
CC(=NNC(N)=O)C1CC2CCC1CC2 (stereo unspecified)	0.5% (inactive)
COC(=O)c1c(C)[nH]c(C(=O)/C=C/c2ccc(Cl)cc2)c1C	3.1% (inactive)
O=C(CC(O)(C(F)(F)F)C(F)(F)F)Nc1ccc(Cl)c(Cl)c1	62.4% (active)
CC1(C(=O)NS(=O)(=O)c2ccccc2)CCN1C(=O)c1ccccc1 (stereo unspecified)	-17.7% (inactive)
CCN(CC)CCn1c(/N=C/c2cc(Br)ccc2O)nc2ccccc21	2.3% (inactive)
Cc1ccc(NS(=O)(=O)c2ccc3c(c2)oc(=O)n3C)c(C)c1	21.8% (inactive)
Cc1ccccc1C(=O)Nc1cccc(-c2nnc(SCC(=O)O)n2C)c1	0.8% (inactive)
COc1ccc(C(=NN)c2ccc(OC)cc2)cc1	-2.7% (inactive)
O=C(CSc1nc(C2CC2)nc2ccccc12)Nc1ccc2c(c1)OCCO2	42.7% (inactive)
O=C(Nc1ccc(Br)c2cccnc12)c1ccc(Cn2cc([N+](=O)[O-])cn2)o1	14.3% (inactive)
Cc1cc(OCC(=O)N2CCN(c3ncccn3)CC2)ccc1Cl	1.3% (inactive)
COCCCNC(=S)N1CCN(c2nc(-c3cccc(OC)c3)cs2)CC1	-8.2% (inactive)
COc1ccc(Cl)cc1NS(=O)(=O)c1cccc(C(=O)NCC2CCCO2)c1 (stereo unspecified)	-16.2% (inactive)
CN(CC(=O)NNC(=O)CNC(=O)c1ccccc1Cl)S(=O)(=O)c1ccc(Cl)cc1	60.5% (active)
Clc1ccc(Cn2ncc3c(NCc4cccnc4)ncnc32)cc1	-7.9% (inactive)
COc1ccc(-c2cc3nc(NCCOc4ccccc4)ccn3n2)cc1	20.8% (inactive)
O=C1Nc2ccccc2/C1=C/c1ccnc2ccccc12	50.5% (active)

From PubChem BioAssay AID588850 (Sanford-Burnham Center for Chemical Genomics, 2011)
